# Experimental data taken from PubChem BioAssay (NCATS).
# Results filed as inconclusive are left out. Unmarked numbers belong to inactive results. Activity calls are given as the source filed them. Calls follow the shape of the dose curve; as a rule, active = well fitted curve in the direction sought with a large enough effect; inconclusive = small, poorly fitted or top-dose-only effect, or another doubt; inactive = no such curve, though single readings can be large or run the other way.
# Experiment: qHTS for Inhibitors of the vitamin D receptor (VDR): Hit Validation using a Texas Red Assay (AID 602201)
# Settings: VDR coregulator binding, Texas Red fluorescence polarization, agonist-bound VDR ligand-binding domain; series mostly up to 57.1 µM; activity, negative = inhibition: at the top concentration
# Method in brief: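 After a 2-hour room-temperature incubation, polarization of Texas-Red emission was read (Ex 595 nm/Em 615 nm). Final mix contained 7 nM Texas Red, 1.5 uM VDR-LBD and LG19078.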
# % is scaled to controls: 0 for no effect and ±100 for the full control effect; potency is read from the fitted curve at half-maximal effect.
Compound,"activity, negative = inhibition",Potency
CC(C)c1ccc(/C=C/c2[nH]c(=O)[nH]c(=O)c2[N+](=O)[O-])cc1,-7.89%,–
CCc1oc2ccccc2c1C(=O)CCN1CCCCC1,–,3.55 µM (active)
COc1cccc(/C=C/c2[nH]c(=O)[nH]c(=O)c2[N+](=O)[O-])c1O,-10.5%,–
Oc1ccc(C(=S)N2CCN(c3cccc(Cl)c3)CC2)cc1,-11%,–
O=C(Nc1ccc(F)cc1)c1nc(S(=O)(=O)Cc2ccccc2)ncc1Cl,–,5.62 µM (active)
O=C(O)CN1C(=O)/C(=C\c2cc(Br)ccc2OCc2ccc(F)cc2)SC1=S,-9.84%,–
COc1ccc(C2=CC(=O)N(Nc3ccccc3)C2=O)cc1,–,10 µM (active)
Cc1ccc(C(=O)NC2(O)C(=O)c3ccccc3C2=O)cc1C,-10.4%,–
CC(C)CN1C(=O)/C(=C(/C#N)C(=O)NC2CCCCC2)c2ccccc21,–,3.55 µM (active)
CC(=O)Nc1cccc(C(=O)/C=C/c2ccc(C)cc2)c1,-10.6%,–
Cc1c(C(=O)Nc2nc(-c3ccccn3)cs2)oc2ccccc12,5.73%,–
c1ccc(-c2ccc(C3=Nn4c(Cn5nnc6ccccc65)nnc4SC3)cc2)cc1,–,22.4 µM (active)
CN(C)c1ccc(C(=S)N2CCN(c3ccc([N+](=O)[O-])cc3)CC2)cc1,-14.2%,–
CS(=O)(=O)c1ccc(C(=O)OCc2nnc(-c3ccc(Cl)cc3)o2)cc1[N+](=O)[O-],–,8.91 µM (active)
O=c1[nH]c(/C=C/c2ccc(Cl)cc2Cl)c([N+](=O)[O-])c(=O)[nH]1,28.6%,–
Cc1c(Cc2ccc3c(c2)OCO3)sc(NC(=O)c2cccc3ccccc23)c1C(N)=O,–,28.2 µM (active)
CCN1C(=O)/C(=C\C(=O)c2cccs2)c2cc(Br)ccc21,-13.2%,–
O=C1NN(c2ccccc2)C(=O)/C1=C\c1cccc(OC(=O)c2cccs2)c1,35.2%,–
C#CCOc1ccc(/C=C2/C(=O)ON=C2C)cc1Br,-6.49%,–
c1ccc(OCc2nn3c(Cn4nnc5ccccc54)nnc3s2)cc1,–,14.1 µM (active)

Compound,"activity, negative = inhibition",Potency
O=[N+]([O-])c1c(NCCCO)cc(Sc2ccc(Cl)cc2)c2nonc12,–,15.8 µM (active)
CCSc1nnc(NC(=O)c2nc(S(=O)(=O)Cc3ccc(F)cc3)ncc2Cl)s1,–,3.16 µM (active)
Nc1ncnc2c1ncn2[C@@H]1O[C@H](CNCc2ccc(-c3cc(C(F)(F)F)ccc3Cl)o2)[C@@H](O)[C@H]1O,-16.2%,–
O=C(Nc1cc(S(=O)(=O)N2CCOCC2)ccc1N1CCCC1)c1ccc(Cl)cc1,–,20 µM (active)
O=C(/C=C/c1ccccc1F)c1cccc([N+](=O)[O-])c1,–,3.16 µM (active)
O=C(/C=C/c1ccc([N+](=O)[O-])cc1)c1cccs1,–,25.1 µM (active)
O=C(/C=C/c1ccc(Cl)cc1)c1ccc([N+](=O)[O-])o1,–,2.82 µM (active)
c1ccc(CCc2nn3c(Cc4ccccc4)nnc3s2)cc1,–,28.2 µM (active)
CCOc1cc(/C=C2\COc3ccccc3C2=O)cc(Br)c1OCC(=O)N(C)C,-20.6%,–
COc1ccc(C(Nc2cc(C)ccn2)c2ccc3ccc(C)nc3c2O)cc1 (stereo not given),–,14.1 µM (active)
COc1ccc(OC)c(/C=C/C(=O)c2ccc(Cl)cc2)c1,–,28.2 µM (active)
Cn1c(/C(C#N)=C/c2ccc(C(F)(F)F)cc2)nc2ccccc21,–,14.1 µM (active)
CCS(=O)(=O)c1ncc(Cl)c(C(=O)Nc2ccc(S(=O)(=O)N3CCCC(C)C3)cc2)n1 (stereo not given),–,3.55 µM (active)
c1ccc(-c2nnc3sc(-c4csc5c4CCCC5)nn23)cc1,–,22.4 µM (active)
Nc1c(C(=O)N2CCCCC2)sc(=S)n1-c1ccccc1,–,35.5 µM (active)
CC1=NNC(=O)/C1=C\c1cn(-c2ccccc2)nc1-c1ccccc1,–,3.16 µM (active)
Cc1nc(NC(=O)c2ccc(Cl)cc2)sc1Cc1ccc2c(c1)OCO2,-10.2%,–
O=S1OC(c2ccccc2)c2cc(Cl)ccc21 (stereo not given),–,7.08 µM (active)
CCOC(=O)c1c(C)oc2c1c1c(c3ccccc32)OCN(Cc2cccnc2)C1,–,20 µM (active)
O=C(O)c1cccc(CN2C(=O)S/C(=C/c3cccc([N+](=O)[O-])c3)C2=O)c1,–,20 µM (active)
